HCMV inh – qHTS Assay for inhibitors of the human cytomegalovirus (HCMV). HFF cells, HCMV-luciferase reporter, 72 h; active compounds read low. activity change, negative = inhibition, % at 57.5 µM. hit rate 4.5% among 410,000. AID 1259415, 2018; in the data active means activity change below about -60%; inconclusive means no clear call, values can overlap the other calls; inactive means above about -39%
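Two-dose cell screen: HFF monolayers treated with compounds and infected with luciferase-expressing HCMV at 1 PFU/cell, 72 h at 37C, then lysed for luciferase measurement.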
Vaccinia Venus – qHTS for Stage-Specific Inhibitors of Vaccinia Orthopoxvirus: Venus Reporter Primary qHTS | Vaccinia virus Venus reporter expression, fluorescence | Potency, µM (series often up to 36.5 µM), for inactives: at the top dose activity change, negative = inhibition, most hits filed as inhibitors | hit rate 0.46% among 330,000 | AID 720580, 2013; calls by dose curve; tested in A549 cells; further: potency means the concentration at half of the fitted maximal effect; nearly all actives have a fitted effect of over 30% in size
Vaccinia mCherry – qHTS for Stage-Specific Inhibitors of Vaccinia Orthopoxvirus: mCherry Reporter Primary qHTS | Vaccinia virus mCherry reporter infection, fluorescence | Potency, µM (doses to about 36.5 µM), inactives show at the top dose activity change, negative = inhibition, most hits filed as inhibitors | hit rate 0.63% among 310,000; calls by dose curve; tested in A549 cells; further: potency means the concentration at half of the fitted maximal effect; nearly all actives have a fitted effect of over 35% in size
FMDV inh – High Throughput Screening for Foot and Mouth Disease Virus Antivirals | FMDV antiviral cell-based qHTS | Potency, µM (top dose mostly 57.9 µM), for inactives: at the highest dose activity change, negative = inhibition, hits mostly inhibitors | hit rate 1.2% among 410,000 | AID 1159524, 2015; calls by dose curve; tested in HEK293T cells; further: read-out not given here; potency means the concentration at half of the fitted maximal effect; nearly all actives have a fitted effect of over 45% in size
MARV entry inh – qHTS for inhibitors of binding or entry into cells for Marburg Virus; Potency, µM (doses to about 37.8 µM), for the others: at the highest dose activity change, negative = inhibition, most hits filed as inhibitors; Marburg virus pseudotyped entry inhibition, cell reporter; hit rate 1.8% among 300,000; calls by dose curve; tested in HEK293 cells; further: potency means the concentration at half of the fitted maximal effect
Lassa entry inh – qHTS for Inhibitors of binding or entry into cells for Lassa Virus; Potency, µM (top dose mostly 37.9 µM), for the others: at the top dose activity change, negative = inhibition, hits mostly inhibitors; hit rate 1.2% among 300,000; Lassa virus pseudotype entry inhibition, cell reporter; calls by dose curve; tested in HEK293 cells; further: potency means the concentration at half of the fitted maximal effect; nearly all actives have a fitted effect of over 50% in size
* = called active by the depositor; i = inactive; ? = inconclusive; . = no result given; + = active, no number; [ ] = dose if it differs, or a comment. In the library only some 6.5% were active in any assay of this set; here they are far more common. On the % scale 0 is the no-effect control and ±100 the full control effect.

SMILES | HCMV inh | Vaccinia Venus | Vaccinia mCherry | FMDV inh | MARV entry inh | Lassa entry inh
COc1ccc(OC)c(NC(=O)N2CCC3(CC2)Oc2ccccc2C(=O)N3Cc2ccccc2F)c1 | 6 | -23% | -21% | -30% | ? | .
CCC(C(=O)Nc1ccccc1C(=O)OC)n1nc(C)c2c(C)n(-c3ccc(C)cc3)nc2c1=O (centres undefined) | -94* | ? | ? | -10% | . | ?
COc1ccc(CCC(=O)N/N=C(\C)c2ccc3c(c2)OCO3)cc1 | 32 | -9% | i | -10% | 13% | 0.35µM*
CC1=C(CC/C(C)=N/NC(N)=S)C(C)(C)CCC1 | -24 | . | . | -14% | 21µM* | ?
Cc1cc(C)c(Nc2cc(S(=O)(=O)O)c(N)c3c2C(=O)c2ccccc2C3=O)c(C)c1 | 3 | ? | -25% | 8.9µM* | -21% | -23%
COC(=O)N[C@H](C(C(=O)OC)=C(C)NCc1ccccc1)c1cccc(F)c1 | . | . | . | . | -11%[14.2 µM] | .
CC(C)CO/N=C1/C[C@@H](O)[C@@H](O)[C@@H]2[C@H]3C(=O)N(c4ccc(F)cc4F)C(=O)[C@@H]3CC[C@@H]12 | . | . | . | . | -10%[14.2 µM] | .
O=C(O)c1ccccc1N=Cc1c(O)n(-c2nccs2)c(=O)c2ccccc12 | ? | 4%[7.34 µM] | -6%[7.34 µM] | 0% | . | .
N#Cc1c(NC(=O)CSc2nnc(-c3ccncc3)n2CC2CCCO2)sc2c1CCCC2 (centres undefined) | -80* | -13% | -23% | -22% | -9% | -14%
O=C(O)Cc1c[nH]c2ccccc12 | . | 2% | 6% | -14% | . | .
O=C1NC(=O)N(Cc2ccc(F)cc2)C(=O)/C1=C\c1ccoc1 | ? | 9%[7.34 µM] | i[7.34 µM] | -28% | 10%[46.1 µM] | -14%
Cc1sc2ccccc2[n+]1CCCCBr | . | ? | 7.1µM* | . | . | .
C=CSc1sc(Cl)c(N2CCOCC2)c1[N+](=O)[O-] | ? | -8% | -12% | ? | ? | ?
Cc1cccc(Nc2cc3[nH]c(-c4ccccc4)cc3cn2)c1 | -22 | . | . | . | . | .
Cc1ccc(-c2nc3c(=O)n(C)c(=O)nc-3n(C)n2)cc1 | . | 0.89µM* | 2.8µM* | . | . | .
Cc1cc(NC(=O)CCc2ccc(-c3ccccc3)o2)no1 | -102* | -6% | i | -2% | ? | ?
O=C(C1CCC1)N1CCCc2cc(S(=O)(=O)N3CCN(c4ccccc4)CC3)ccc21 | 0 | -18% | -5% | ? | . | 11µM*
CCCCCSc1cc(O)c(C(CNC)C(C)C)cc1OC (centres undefined) | -4 | -10% | -24% | -13% | 18µM* | ?
CCOC(=O)C(NC(=O)c1ccccc1)(OCc1ccccc1)C(F)(F)F (centres undefined) | -33 | -6% | -16% | -6% | ? | 3%
CC(C)(C)N=C1NC(=NC(C)(C)C)c2ccccc21 | -63* | -24% | ? | -13% | 15µM* | ?
COc1ccccc1CNC(=O)Cc1c(C)c2c(cc(C)c3c(C)coc32)oc1=O | -25 | -16% | -18% | 2% | 0%[46.1 µM] | 20%[46.1 µM]
COc1ccc(NC(=O)c2ccco2)cc1NC(=O)COc1ccc(Cl)cc1C | -13 | ? | ? | -19% | -3%[46.1 µM] | -1%[46.1 µM]
CC(=O)OC1CCC23C(=O)OC45CCC(C6=CC(=O)OC6)C4(C)CCC2C5CCC3(O)C1 (centres undefined) | . | 1.3µM* | 1.8µM* | 0% | . | .
O=c1[nH]c(CN2CCN(C/C=C/c3ccccc3)CC2)nc2cc(Cl)ccc12 | 1 | -22% | -29% | -23% | 4.1µM* | 1%
Fc1ccc(C2=CCN(C(c3cccs3)c3nnnn3CCc3ccccc3)CC2)cc1 (centres undefined) | ? | ? | ? | -6% | -2%[46.1 µM] | ?
SMILES | HCMV inh | Vaccinia Venus | Vaccinia mCherry | FMDV inh | MARV entry inh | Lassa entry inh
CN(CC1CCCO1)S(=O)(=O)c1ccc(C(=O)Nc2ccccc2F)cc1 (centres undefined) | -12 | -16% | -12% | 12% | 0% | -22%
CC1Cc2cc(S(=O)(=O)CCC(=O)Nc3ccc(F)cc3Cl)ccc2N1C(=O)C1CC1 (centres undefined) | 26 | -8% | -8% | -24% | . | 7%[46.1 µM]
O=[N+]([O-])c1ccc2ncnc(N3CCN(Cc4ccc5c(c4)OCO5)CC3)c2c1 | -80* | . | . | ? | . | .
Cn1ncc2c(O/N=C(\N)c3ccc(C(C)(C)C)cc3)ncnc21 | . | -12%[7.34 µM] | i[7.34 µM] | 14µM* | ? | ?
COc1ccc(S(=O)(=O)N2CCN(CC(=O)Nc3ccc(Cl)c(C(F)(F)F)c3)CC2)cc1 | ? | -27% | -20% | 0% | . | ?
COc1ccc(CCNC(=O)C(=O)NCC2CCCN2S(=O)(=O)c2cc(C)ccc2C)cc1 (centres undefined) | -7 | -27% | ? | ? | ? | 11µM*
CC1CCN(c2c(NCc3ccc(C(=O)N(C)C4CCCCC4)cc3)c(=O)c2=O)CC1 | -11 | . | . | 8% | . | .
COc1ccc(C2=CC(=O)N(CCN)C2)cc1 | 3 | . | . | . | . | .
O=C(Nc1cccc([N+](=O)[O-])c1)c1ccc2c(c1)OCCO2 | -107* | -13% | -12% | -16% | ? | ?
COCc1cc(=O)[nH]c(/N=C(\N)Nc2ccc(C)cc2C)n1 | ? | -12% | 0% | -18% | 2%[46.1 µM] | ?
CC(C)(C)c1ccc(C(=O)N2CCCN(C(=O)c3ccc(C(C)(C)C)cc3)CC2)cc1 | -5 | -6% | -10% | ? | 7% | 1%
CCCCc1ccc(S(=O)(=O)N[C@H]2CC[C@@]34CCCN3C(=O)CCC[C@H]4[C@H]2Cc2ccccc2)cc1 | -31 | . | . | . | . | .
Nc1nc(CN2CCN(c3ccccc3F)CC2)nc(Nc2ccc3c(c2)OCCO3)n1 | -16 | . | . | 22µM* | 7% | -7%
CC1CCN(S(=O)(=O)c2ccc3nc(Nc4ccc(C#N)cc4)ccc3c2)CC1 | ? | -20% | ? | ? | . | -2%[46.1 µM]
Cc1noc(C)c1-c1nc(NCc2cccs2)c2ccccc2n1 | . | . | . | -9% | . | .
O=S(Cc1ccc(Br)cc1)Cc1nnc(SCc2c(F)cccc2Cl)n1-c1ccccc1 (centres undefined) | ? | -29% | -12% | 35µM* | ? | ?
CCc1ccc(-n2c(=O)c3cccnc3n2CC(=O)Nc2cc(F)ccc2F)cc1 | -15 | -7%[7.34 µM] | -11%[7.34 µM] | -5% | . | ?
